We go through 40 molecules from PubChem BioAssay (NCATS).

Molecules are shown by their SMILES. Several values for one entry are separate records, joined by “and”; a condition that tells them apart may be missing. Equal entries are not always repeated. Results filed as inconclusive are left out. Activity calls are given as the source filed them. Calls come from the whole dose curve.

In this test the target is Bile acid receptor (Homo sapiens) (UniProt Q96RI1). As to the kind of experiment: qHTS assay for small molecule agonists of farnesoid X receptor signaling (AID 588527).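 Note: series mostly up to about 77 µM; 0% = vehicle basal and 100% = reference agonist.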 To be noted: HEK293T FXR-UAS-bla, beta-lactamase ratio, 16 h; activation: active compounds read high. The source says: NIH Chemical Genomics Center [NCGC] U.S. Environmental Protection Agency [EPA] National Institutes of Environmental Health Sciences [NIEHS] National Toxicology Program [NTP] NCGC Assay Overview The farnesoid-X-receptor (FXR), a nuclear hormone receptor is highly expressed in liver, intestine, kidney and adrenal cortex. Natural ligands of FXR are the bile acids (Cholic acid, Chenodeoxy cholic acid etc). It is an important regulator of diverse metabolic pathways, including the bile acid homeostasis, lipid and glucose metabolisms. FXR regulates the expression of target genes by binding either as a monomer or as a heterodimer with RXR (retinoid X receptor). As FXR regulates a large number of target genes involved in bile acid, lipoprotein and glucose metabolisms, it is a potential pharmacological target for bile acid and lipid disorders. Thus screening environmental chemicals on FXR signaling can be used for the studies focused on metabolic syndrome, hepatic and intestinal toxicity etc.
Sequence of Bile acid receptor (Homo sapiens) (Q96RI1 whole entry, looked up): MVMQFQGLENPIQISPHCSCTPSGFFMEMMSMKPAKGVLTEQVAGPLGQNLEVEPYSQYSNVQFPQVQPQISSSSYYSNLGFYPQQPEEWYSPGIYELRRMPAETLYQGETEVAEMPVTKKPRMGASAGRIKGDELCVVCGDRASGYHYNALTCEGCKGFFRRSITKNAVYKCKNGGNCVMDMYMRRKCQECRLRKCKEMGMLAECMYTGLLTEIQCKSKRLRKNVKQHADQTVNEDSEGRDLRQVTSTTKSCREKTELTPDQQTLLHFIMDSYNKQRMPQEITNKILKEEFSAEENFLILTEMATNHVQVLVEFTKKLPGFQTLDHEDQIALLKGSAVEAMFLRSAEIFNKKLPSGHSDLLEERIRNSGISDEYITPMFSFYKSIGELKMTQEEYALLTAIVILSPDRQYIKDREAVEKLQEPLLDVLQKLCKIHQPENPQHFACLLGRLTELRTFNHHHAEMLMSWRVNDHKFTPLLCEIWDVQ
NCGC Assay Protocol Summary Using a beta-lactamase reporter-gene under control of Farnesoid X receptor (FXR) response element, a cell-based assay [GeneBLAzer FXR-UAS-bla assay developed by Invitrogen] was used to measure FXR ligands signaling. GeneBLAzer FXR-UAS-bla HEK293T cells were used with assay medium containing 10% dialyzed FBS. The assay was performed in clear bottom black Greiner 1536-well plates. Chenodeoxycholic acid and Guggulsterone were used in the screen as agonist and antagonist positive controls respectively. Library compounds were measured for their ability to stimulate the reporter gene activity. Compounds were screened in a titration series in 1536-well format. […] Data was normalized relative to Chenodeoxycholic acid control (100 uM, 100%), and DMSO only wells (basal, 0%). Concentration-response titration points for each compound were fitted to the Hill equation yielding concentrations of half-maximal stimulation (EC50) and maximal response (efficacy) values. qHTS protocol for FXR beta-lactamase assay in agonist mode [Step] [Parameter] [Value] [Description] 1. Reagent; 6 uL; 5000 cells/well 2. Incubation; 37 C for 5-7 hrs 3. Compounds; 23 nL; 0.59 nM to 92 uM 4. Controls (Chenodeoxycholic acid); 23 nL, - One column with dose response, start 200 uM, 1:2 dilutions in duplicates - Final concentrations of 100 uM and 60 uM in two columns 5. Incubation; 37 C for 16 hrs 6. Detection reagent; 1 uL of CCF4-dye 7. Incubation; RT for 2 hrs 8. Detection; Fluorescence; Envision plate reader
In general terms: In qHTS, concentration-response curves come from the screen itself.
For `Cc1ccc(Cl)cc1N`, the activation is -2.98% (inactive).
Consider `CCCCCCCCCCCCCCCCCCN`, for which the activation is 1.62% (inactive).
Consider `CC(C)CCCCCCc1ccc(O)cc1`, for which the activation is 6.07% (inactive).
Then `CC(C)[C@@H]1CC[C@@H](C)C[C@H]1O`, with 0.612% (inactive); and `CC(C)C1(C)N=C(c2ncccc2C(=O)O)NC1=O` (stereo not given), with -1.77% (inactive).
The same measure for `CCCCCCCC(=O)Oc1c(Br)cc(C#N)cc1Br`: 1.95% (inactive); for `CCCCCCCCOC(=O)c1cc(O)c(O)c(O)c1`: 5.29% (inactive); for `NS(=O)(=O)C(F)(F)C(F)(F)C(F)(F)C(F)(F)C(F)(F)C(F)(F)C(F)(F)C(F)(F)F`: 4.62% (inactive).
In the case of `COCc1cnc(C2=NC(C)(C(C)C)C(=O)N2)c(C(=O)O)c1` (stereo not given), the activation was -0.497% (inactive).
For the molecule `CN=C(N)NCC1CCOC1` (stereo not given), the activation was -3.33% (inactive) and 1.46% (inactive).
For the molecule `CCCCCCCCCCCC(=O)OC`, the activation is 11.1% (inactive).
The same measure for `CNC(=O)N(C)c1nc2ccccc2s1`: 4.82% (inactive); for `CCNC(=O)NC(=O)/C(C#N)=N/OC`: -0.507% (inactive); for `CC(C)OB(OC(C)C)OC(C)C`: -0.77% (inactive).
Turning to `CCCCN(CC)C(=O)SCCC`, the activation was 3.83% (inactive).
As for `FC(F)(F)c1cccc(Cl)c1`, the activation is -1.67% (inactive).
For `CN(C)c1nc(=O)n(C2CCC(O)CC2)c(=O)n1C` (stereo not given), the activation is 2.83% (inactive).
The same measure for `CCC[CH2][Sn]([CH2]CCC)([CH2]CCC)[O][Sn]([CH2]CCC)([CH2]CCC)[CH2]CCC`: 0.0431% (inactive).
For the molecule `CC(=O)O[C@@H]1CC(C)=C2[C@H]1[C@H](C)CC[C@H]2/C=C(\C)C(=O)O`, the activation is 0.825% (inactive).
The same measure for `CC1(c2ccc(Oc3ccccc3)cc2)OC(=O)N(Nc2ccccc2)C1=O` (stereo not given): 4.14% (inactive); for `COC(C)=O`: -0.0908% (inactive); for `Cc1cc(C)nc(NC(=O)NS(=O)(=O)c2ccccc2C(=O)OC2COC2)n1`: 1.23% (inactive).
Take `CCCCCCCCCCO`: the activation is -3.92% (inactive).
Then `CCC(C)(C)OC`, with 0.74% (inactive).
The same measure for `COCC(=O)N(c1c(C)cccc1C)[C@H](C)C(=O)OC`: 0.109% (inactive).
`CO/N=C1\C[C@]2(C[C@@H]3C[C@@H](C/C=C(\C)C[C@@H](C)/C=C/C=C4\CO[C@@H]5[C@H](O)C(C)=C[C@@H](C(=O)O3)[C@]45O)O2)O[C@H](/C(C)=C/C(C)C)[C@H]1C`: the activation was 6.07% (inactive).
Then `CC(C)N(C(=O)COc1nnc(C(F)(F)F)s1)c1ccc(F)cc1`, with 0.828% (inactive); and `CCOC(C)(C)C`, with 2.11% (inactive).
Then `CC1=CC(=O)NS(=O)(=O)O1`, with 1.83% (inactive) and 0.839% (inactive).
The same measure for `CCOC(=O)[C@H](C)Oc1ccc(Oc2nc3ccc(Cl)cc3o2)cc1`: -2.5% (inactive); for `C=CCOC(=O)CCCCCCCC`: -1.24% (inactive); for `Cc1ncc[nH]1`: -1.48% (inactive).
For `CC(CCC(=O)O)(c1ccc(O)cc1)c1ccc(O)cc1`, the activation is -2.09% (inactive) and 0.383% (inactive).
Then `CC(=O)OC(C(=O)c1ccccc1)c1ccccc1` (stereo not given), with -3.38% (inactive); and `CCC1CO1` (stereo not given), with -1.53% (inactive); and `Nc1cccc(C(F)(F)F)c1`, with -1.94% (inactive) and -0.257% (inactive).
Turning to `Cc1[nH]c(=O)n(C(C)(C)C)c(=O)c1Cl`, the activation was 0.517% (inactive).
Then `O=c1oc2cc(O)ccc2c2oc3cc(O)ccc3c12`, with 8.73% (inactive); and `CCCCC(CC)COP(=O)(O)OCC(CC)CCCC` (stereo not given), with -0.5% (inactive); and `C=CC(C)(O)CC/C=C(\C)CCC=C(C)C` (stereo not given), with 0.971% (inactive).
